Laboratory results: the supplement of paper PMC12645437, “Orthogonal IMiD-Degron Pairs Induce Selective Protein Degradation in Cells” (ACS Chemical Biology, 2025)
Over roughly 8,300 sequences, “log2 fold change of degron read counts, EGFP-low vs EGFP+ sorted cells (limma voom), compound-induced degradation” has its median near -1.1; the highest 2% begin near 3.2. For the sample, the highest values were picked, then their nearest neighbours and some sequences at random.

Target: T1, CRBN, Q96SW2
T1 chain: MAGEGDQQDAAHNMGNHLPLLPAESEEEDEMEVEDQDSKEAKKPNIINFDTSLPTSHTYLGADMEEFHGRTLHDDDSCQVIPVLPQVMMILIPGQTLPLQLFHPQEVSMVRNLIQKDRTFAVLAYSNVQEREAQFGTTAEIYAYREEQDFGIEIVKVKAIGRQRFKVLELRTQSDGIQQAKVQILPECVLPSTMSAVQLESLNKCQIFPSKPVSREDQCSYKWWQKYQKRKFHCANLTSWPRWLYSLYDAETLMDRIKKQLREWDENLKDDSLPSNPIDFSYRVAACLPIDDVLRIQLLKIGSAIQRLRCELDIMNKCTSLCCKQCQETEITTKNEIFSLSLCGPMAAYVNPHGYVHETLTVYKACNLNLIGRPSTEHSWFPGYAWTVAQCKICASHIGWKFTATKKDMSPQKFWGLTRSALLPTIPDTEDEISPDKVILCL
Assay: log2 fold change of degron read counts, EGFP-low vs EGFP+ sorted cells (limma voom), compound-induced degradation; higher = more compound-induced degradation of the degron-EGFP fusion; degrons are variants of IKZF1/3 zinc finger 2; compound dose not given here
Details: Jurkat, 18 h

[1] = compound: compound 19 (5-tert-butyl-thalidomide)
[2] = compound: compound 22 (5-morpholino-thalidomide)
[3] = compound: compound 33 (diphenyl IMiD analogue)
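Further: pooled lentiviral library of zinc finger degron-EGFP fusions in mCherry-positive Jurkat cells, FACS-sorted after compound exposure, with degron abundance counted by next-generation sequencing.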

| Sequence | log2 fold change of degron read counts [1] | log2 fold change of degron read counts [2] | log2 fold change of degron read counts [3] | log2 fold change of degron read counts (compound: thalidomide) |
| --- | --- | --- | --- | --- |
| FRCEVCGATFTQKGNLLRHIKL [46F_47R_49E_50V_52G_53A_54T_55F_67L_, Q9UKT9] | -0.885 | -1.05 | 1.42 | 1.06 |
| FNCEVCGATFTQKGNLLRHIKL [46F_47N_49E_50V_52G_53A_54T_55F_67L_, Q9UKT9] | 1.35 | 0.0506 | 0.168 | -0.31 |
| FWCEVCGATFTQKGNLLRHIKL [46F_47W_49E_50V_52G_53A_54T_55F_67L_, Q9UKT9] | 2.75 | 3.75 | 1.87 | 0.335 |
| FQCEVCGATFTQKGNLLRHIKL [46F_47Q_49E_50V_52G_53A_54T_55F_67L_, Q9UKT9] | 0.152 | 2.64 | 2.01 | 3.74 |
| FACEVCGATFTQKGNLLRHIKL [46F_47A_49E_50V_52G_53A_54T_55F_67L_, Q9UKT9] | 3.32 | 2.03 | 0.449 | -0.11 |
| FSCEVCGATFTQKGNLLRHIKL [46F_47S_49E_50V_52G_53A_54T_55F_67L_, Q9UKT9] | 2.73 | 2.4 | 1.63 | 1.3 |
| FGCEVCGATFTQKGNLLRHIKL [46F_47G_49E_50V_52G_53A_54T_55F_67L_, Q9UKT9] | 3.09 | 2.54 | 0.976 | 0.784 |
| FMCEVCGATFTQKGNLLRHIKL [46F_47M_49E_50V_52G_53A_54T_55F_67L_, Q9UKT9] | -1.56 | -0.319 | 2.09 | 0.937 |
| FYCEVCGATFTQKGNLLRHIKL [46F_47Y_49E_50V_52G_53A_54T_55F_67L_, Q9UKT9] | 3.1 | 4.14 | 2.47 | 1.12 |
| FKCEVCGATFTQKGNLLRHIKL [46F_47K_49E_50V_52G_53A_54T_55F_67L_, Q9UKT9] | -1.63 | -3.47 | -2.68 | -1.11 |
| FDCEVCGATFTQKGNLLRHIKL [46F_47D_49E_50V_52G_53A_54T_55F_67L_, Q9UKT9] | 0.941 | -0.571 | -0.022 | 0.317 |
| FCCEVCGATFTQKGNLLRHIKL [46F_47C_49E_50V_52G_53A_54T_55F_67L_, Q9UKT9] | 1.77 | 2.12 | 2.55 | 2.46 |
| LLCEICGFNCTQKGNLLRHIKL [46L_47L_49E_50I_52G_53F_54N_55C_67L_, Q9UKT9] | -1.18 | -1.96 | -1.11 | -0.267 |
| FYCEICGRPFTQKGNLLRHIKL [46F_47Y_49E_50I_52G_53R_54P_55F_67L_, Q9UKT9] | 3.04 | 1.62 | 1.39 | 0.0233 |
| FACNQCGHHFTQKGNLLRHIKL [46F_47A_49N_50Q_52G_53H_54H_55F_67L_, Q9UKT9] | -2.3 | -2.72 | -2.62 | -2.01 |
| FDCNQCGASFTQKGNLLRHIKL [46F_47D_49N_50Q_52G_53A_54S_55F_67L_, Q9UKT9] | -2.01 | -2.73 | -2.35 | -2.1 |
| FYCPICGHYFTQKGNLLRHIKL [46F_47Y_49P_50I_52G_53H_54Y_55F_67L_, Q9UKT9] | -0.992 | -1.44 | -0.727 | -1.13 |

| Sequence | log2 fold change of degron read counts [1] | log2 fold change of degron read counts [2] | log2 fold change of degron read counts [3] | log2 fold change of degron read counts (compound: thalidomide) |
| --- | --- | --- | --- | --- |
| FWCPICGAFFTQKGNLLRHIKL [46F_47W_49P_50I_52G_53A_54F_55F_67L_, Q9UKT9] | 2.39 | 3 | 1.83 | 0.77 |
| LKCNQCGFQCTQKGNLLRHIKL [46L_47K_49N_50Q_52G_53F_54Q_55C_67L_, Q9UKT9] | -2.34 | -2.76 | -2.86 | -2.48 |
| FKCDQCGAEFTQKGNLLRHIKL [46F_47K_49D_50Q_52G_53A_54E_55F_67L_, Q9UKT9] | -2.81 | -1.6 | -3.49 | -3 |
| FFCEVCGATFTQKGNLLRHIKL [46F_47F_49E_50V_52G_53A_54T_55F_67L_, Q9UKT9] | 2.72 | 3.74 | 1.9 | 1.47 |
| FLCEVCGATFTQKGNLLRHIKL [46F_47L_49E_50V_52G_53A_54T_55F_67L_, Q9UKT9] | -1.71 | -1.32 | 0.752 | 1.34 |
| FVCEVCGATFTQKGNLLRHIKL [46F_47V_49E_50V_52G_53A_54T_55F_67L_, Q9UKT9] | -0.246 | 1.36 | 1.98 | 2.24 |
| FLCPICGRGFTQKGNLLRHIKL [46F_47L_49P_50I_52G_53R_54G_55F_67L_, Q9UKT9] | -1.58 | -1.94 | -0.785 | -0.724 |
| FSCPICGAHFTQKGNLLRHIKL [46F_47S_49P_50I_52G_53A_54H_55F_67L_, Q9UKT9] | 2.35 | 1.14 | 1.5 | 1.13 |
| FCCPICGAHFTQKGNLLRHIKL [46F_47C_49P_50I_52G_53A_54H_55F_67L_, Q9UKT9] | 1.94 | 0.949 | 1.85 | 1.24 |
| FYCPICGAHFTQKGNLLRHIKL [46F_47Y_49P_50I_52G_53A_54H_55F_67L_, Q9UKT9] | 3.12 | 3.56 | 2.1 | 0.702 |
| FACPICGAHFTQKGNLLRHIKL [46F_47A_49P_50I_52G_53A_54H_55F_67L_, Q9UKT9] | 3.08 | 1 | 0.948 | 0.563 |
| FFCPICGAHFTQKGNLLRHIKL [46F_47F_49P_50I_52G_53A_54H_55F_67L_, Q9UKT9] | 2.66 | 2.83 | 1.81 | 0.615 |
| FQCPICGAHFTQKGNLLRHIKL [46F_47Q_49P_50I_52G_53A_54H_55F_67L_, Q9UKT9] | 0.0422 | 1.5 | 1.32 | 3.32 |
| FVCPICGAHFTQKGNLLRHIKL [46F_47V_49P_50I_52G_53A_54H_55F_67L_, Q9UKT9] | -0.217 | 2.12 | 1.37 | 2.41 |
| FGCPICGAHFTQKGNLLRHIKL [46F_47G_49P_50I_52G_53A_54H_55F_67L_, Q9UKT9] | 2.89 | 1.31 | 1.51 | 0.333 |
| FWCPICGAHFTQKGNLLRHIKL [46F_47W_49P_50I_52G_53A_54H_55F_67L_, Q9UKT9] | 2.66 | 3.51 | 1.81 | 0.881 |
